Data: PubChem BioAssay AID1159580 (chemical genetic matrix, 2015)
Several values for one entry are separate records, joined by “and”; a condition that tells them apart may be missing. Identical values can stand only once. Among all 5,500 compounds or so, about 2,000 (36%) were called active. Roughly 18% stayed inconclusive and do not appear here. No stated cut-off is given here; in the data, active means normalized growth mostly below about 0.91 (no sharp cut-off); inconclusive means no clear call, values can overlap the other calls; inactive means mostly above about 0.92. The list shows a part of the results. Some compounds were tested as several samples or in several runs, with calls that do not always agree.

Experiment: chemical genetic growth profiling, strain panel (AID 1159580);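 further: tested at 20 µM; growth read once vehicle control cultures reached saturation at 30 °C; 1 = growth at the plate median or of vehicle wells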
Settings: growth OD

CN(C)CCCN1c2ccccc2Sc2ccc(C(F)(F)F)cc21
normalized growth (S. cerevisiae deletion strains, locus YJR066W, strain TOR1, stronger effect = lower value): 0.981 (inactive) | normalized growth (S. cerevisiae deletion strains, locus YJR075W, strain HOC1, stronger effect = lower value): 1.01 (inactive) | normalized growth (S. cerevisiae deletion strains, locus YKL009W, strain mrt4, stronger effect = lower value): 0.944 (inactive) | normalized growth (S. cerevisiae deletion strains, locus YKL068W, stronger effect = lower value): 0.991 (inactive) | normalized growth (S. cerevisiae deletion strains, locus YKL085W, strain MDH1 (second series), stronger effect = lower value): 0.994 (inactive) | normalized growth (S. cerevisiae deletion strains, locus YKL085W, strain MDH1, stronger effect = lower value): 0.994 (inactive) | normalized growth (S. cerevisiae deletion strains, locus YKL160W, strain elf1, stronger effect = lower value): 0.997 (inactive) | normalized growth (S. cerevisiae deletion strains, locus YKL190W, strain CNB1, stronger effect = lower value): 0.995 (inactive) | normalized growth (S. cerevisiae deletion strains, locus YKR001C, strain vps1, stronger effect = lower value): 0.978 (inactive) | normalized growth (S. cerevisiae deletion strains, locus YKR026C, strain gcn3, stronger effect = lower value): 1.02 (inactive) | normalized growth (S. cerevisiae deletion strains, locus YKR091W, strain srl3, stronger effect = lower value): 1.02 (inactive) | normalized growth (S. cerevisiae deletion strains, locus YLL001W, strain dnm1, stronger effect = lower value): 1 (inactive) | normalized growth (S. cerevisiae deletion strains, locus YLL026W, stronger effect = lower value): 1 (inactive) | normalized growth (S. cerevisiae deletion strains, locus YLL041C, strain sdh2, stronger effect = lower value): 1.01 (inactive) | normalized growth (S. cerevisiae deletion strains, locus YLR027C, strain aat2, stronger effect = lower value): 0.992 (inactive) | normalized growth (S. cerevisiae deletion strains, locus YLR039C, strain RIC1, stronger effect = lower value): 0.901 (inactive) | normalized growth (S. cerevisiae deletion strains, locus YLR058C, strain SHM2, stronger effect = lower value): 0.977 (inactive) | normalized growth (S. cerevisiae deletion strains, locus YLR102C, strain apc9, stronger effect = lower value): 0.979 (inactive) | normalized growth (S. cerevisiae deletion strains, locus YLR113W, strain HOG1, stronger effect = lower value): 0.979 (inactive) | normalized growth (S. cerevisiae deletion strains, locus YLR221C, strain rsa3, stronger effect = lower value): 0.977 (inactive) | normalized growth (S. cerevisiae deletion strains, locus YLR258W, strain gsy2, stronger effect = lower value): 0.989 (inactive) | normalized growth (S. cerevisiae deletion strains, locus YLR262C, strain YPT6 (second series), stronger effect = lower value): 1.16 [resistant] (active) | normalized growth (S. cerevisiae deletion strains, locus YLR262C, strain YPT6, stronger effect = lower value): 0.87 (inactive) | normalized growth (S. cerevisiae deletion strains, locus YLR268W, strain sec22, stronger effect = lower value): 1.05 (inactive) | normalized growth (S. cerevisiae deletion strains, locus YLR320W, strain mms22, stronger effect = lower value): 1.06 (inactive) | normalized growth (S. cerevisiae deletion strains, locus YLR330W, strain CHS5, stronger effect = lower value): 0.989 (inactive) | normalized growth (S. cerevisiae deletion strains, locus YLR342W, strain FKS1 (second series), stronger effect = lower value): 1 (inactive) | normalized growth (S. cerevisiae deletion strains, locus YLR342W, strain FKS1, stronger effect = lower value): 1.02 (inactive) | normalized growth (S. cerevisiae deletion strains, locus YLR357W, strain rsc2, stronger effect = lower value): 1.02 (inactive) | normalized growth (S. cerevisiae deletion strains, locus YLR370C, strain arc18, stronger effect = lower value): 1 (inactive) | normalized growth (S. cerevisiae deletion strains, locus YLR371W, strain rom2, stronger effect = lower value): 0.955 (inactive) | normalized growth (S. cerevisiae deletion strains, locus YLR384C, strain iki3, stronger effect = lower value): 1.01 (inactive) | normalized growth (S. cerevisiae deletion strains, locus YLR418C, strain cdc73, stronger effect = lower value): 0.958 (inactive) | normalized growth (S. cerevisiae deletion strains, locus YML016C, strain PPZ1, stronger effect = lower value): 0.994 (inactive) | normalized growth (S. cerevisiae deletion strains, locus YML032C, strain rad52, stronger effect = lower value): 0.989 (inactive) | normalized growth (S. cerevisiae deletion strains, locus YML120C, strain ndi1, stronger effect = lower value): 0.97 (inactive) | normalized growth (S. cerevisiae deletion strains, locus YML124C, strain tub3, stronger effect = lower value): 0.976 (inactive) | normalized growth (S. cerevisiae deletion strains, locus YMR058W, strain fet3, stronger effect = lower value): 0.999 (inactive) | normalized growth (S. cerevisiae deletion strains, locus YMR078C, strain ctf18, stronger effect = lower value): 0.961 (inactive) | normalized growth (S. cerevisiae deletion strains, locus YMR125W, strain sto1, stronger effect = lower value): 0.992 (inactive) | normalized growth (S. cerevisiae deletion strains, locus YMR129W, stronger effect = lower value): 1.02 (inactive) | normalized growth (S. cerevisiae deletion strains, locus YMR205C, strain PFK2, stronger effect = lower value): 1.01 (inactive) | normalized growth (S. cerevisiae deletion strains, locus YMR223W, strain ubp8, stronger effect = lower value): 0.969 (inactive) | normalized growth (S. cerevisiae deletion strains, locus YMR263W, strain SAP30, stronger effect = lower value): 0.988 (inactive) and 0.998 (inactive) | normalized growth (S. cerevisiae deletion strains, locus YMR307W, strain GAS1, stronger effect = lower value): 1.05 (inactive) and 1.01 (inactive) | normalized growth (S. cerevisiae deletion strains, locus YNL067W, strain RPL9B, stronger effect = lower value): 1.01 (inactive) | normalized growth (S. cerevisiae deletion strains, locus YNL071W, strain lat1, stronger effect = lower value): 1.01 (inactive) | normalized growth (S. cerevisiae deletion strains, locus YNL128W, strain TEP1, stronger effect = lower value): 0.968 (inactive) and 1.11 [resistant] (active) | normalized growth (S. cerevisiae deletion strains, locus YNL153C, strain GIM3, stronger effect = lower value): 1.01 (inactive) | normalized growth (S. cerevisiae deletion strains, locus YNL175C, strain NOP13, stronger effect = lower value): 1.01 (inactive) | normalized growth (S. cerevisiae deletion strains, locus YNL183C, strain NPR1, stronger effect = lower value): 0.962 (inactive) | normalized growth (S. cerevisiae deletion strains, locus YNL197C, strain WHI3, stronger effect = lower value): 1.03 (inactive) | normalized growth (S. cerevisiae deletion strains, locus YNL209W, strain ssb2, stronger effect = lower value): 0.986 (inactive) | normalized growth (S. cerevisiae deletion strains, locus YNL224C, strain SQS1, stronger effect = lower value): 1.03 (inactive) | normalized growth (S. cerevisiae deletion strains, locus YNL233W, strain BNI4, stronger effect = lower value): 1.02 (inactive) | normalized growth (S. cerevisiae deletion strains, locus YNL248C, strain rpa49, stronger effect = lower value): 0.953 (inactive) | normalized growth (S. cerevisiae deletion strains, locus YNL250W, strain rad50, stronger effect = lower value): 0.963 (inactive) | normalized growth (S. cerevisiae deletion strains, locus YNL271C, strain bni1, stronger effect = lower value): 0.982 (inactive) | normalized growth (S. cerevisiae deletion strains, locus YNL298W, strain CLA4, stronger effect = lower value): 0.954 (inactive) | normalized growth (S. cerevisiae deletion strains, locus YNL307C, strain MCK1, stronger effect = lower value): 0.987 (inactive) | normalized growth (S. cerevisiae deletion strains, locus YNL322C, strain KRE1 (second series), stronger effect = lower value): 1.03 (inactive) | normalized growth (S. cerevisiae deletion strains, locus YNL322C, strain KRE1, stronger effect = lower value): 0.993 (inactive) and 0.907 (inactive) | normalized growth (S. cerevisiae deletion strains, locus YNR049C, strain mso1, stronger effect = lower value): 1.02 (inactive) | normalized growth (S. cerevisiae deletion strains, locus YNR052C, strain pop2, stronger effect = lower value): 0.962 (inactive) | normalized growth (S. cerevisiae deletion strains, locus YOL006C, strain TOP1, stronger effect = lower value): 0.611 (inactive) | normalized growth (S. cerevisiae deletion strains, locus YOL012C, strain htz1): 1.01 (inactive) | normalized growth (S. cerevisiae deletion strains, locus YOL147C, strain pex11, stronger effect = lower value): 0.991 (inactive) | normalized growth (S. cerevisiae deletion strains, locus YOR001W, strain rrp6, stronger effect = lower value): 0.938 (inactive) | normalized growth (S. cerevisiae deletion strains, locus YOR061W, strain CKA2, stronger effect = lower value): 0.967 (inactive) | normalized growth (S. cerevisiae deletion strains, locus YOR069W, strain VPS5, stronger effect = lower value): 0.987 (inactive) | normalized growth (S. cerevisiae deletion strains, locus YOR070C, strain gyp1, stronger effect = lower value): 1.01 (inactive) | normalized growth (S. cerevisiae deletion strains, locus YOR080W, strain dia2, stronger effect = lower value): 1.03 (inactive) | normalized growth (S. cerevisiae deletion strains, locus YOR083W, strain WHI5 (second series), stronger effect = lower value): 0.946 (inactive) | normalized growth (S. cerevisiae deletion strains, locus YOR083W, strain WHI5, stronger effect = lower value): 0.954 (inactive) | normalized growth (S. cerevisiae deletion strains, locus YOR106W, strain vam3, stronger effect = lower value): 0.561 (active) | normalized growth (S. cerevisiae deletion strains, locus YOR136W, strain idh2, stronger effect = lower value): 0.972 (inactive) | normalized growth (S. cerevisiae deletion strains, locus YOR144C, strain elg1, stronger effect = lower value): 0.974 (inactive) | normalized growth (S. cerevisiae deletion strains, locus YOR184W, strain ser1, stronger effect = lower value): 0.96 (inactive) | normalized growth (S. cerevisiae deletion strains, locus YOR231W, strain MKK1, stronger effect = lower value): 0.978 (inactive) | normalized growth (S. cerevisiae deletion strains, locus YOR265W, strain rbl2, stronger effect = lower value): 1.01 (inactive) | normalized growth (S. cerevisiae deletion strains, locus YOR270C, strain vph1, stronger effect = lower value): 0.737 (active) | normalized growth (S. cerevisiae deletion strains, locus YOR290C, strain snf2, stronger effect = lower value): 0.989 (inactive) | normalized growth (S. cerevisiae deletion strains, locus YOR316C, strain cot1, stronger effect = lower value): 0.965 (inactive) | normalized growth (S. cerevisiae deletion strains, locus YPL051W, strain arl3, stronger effect = lower value): 0.966 (inactive) | normalized growth (S. cerevisiae deletion strains, locus YPL055C, strain LGE1, stronger effect = lower value): 0.968 (inactive) and 0.953 (inactive) | normalized growth (S. cerevisiae deletion strains, locus YPL078C, strain atp4, stronger effect = lower value): 0.992 (inactive) | normalized growth (S. cerevisiae deletion strains, locus YPL106C, strain sse1, stronger effect = lower value): 0.911 (inactive) | normalized growth (S. cerevisiae deletion strains, locus YPL240C, strain hsp82, stronger effect = lower value): 1.03 (inactive) | normalized growth (S. cerevisiae deletion strains, locus YPL241C, strain CIN2, stronger effect = lower value): 0.996 (inactive) and 0.976 (inactive) | normalized growth (S. cerevisiae deletion strains, locus YPL256C, strain CLN2, stronger effect = lower value): 0.988 (inactive) | normalized growth (S. cerevisiae deletion strains, locus YPR119W, strain clb2, stronger effect = lower value): 0.982 (inactive) | normalized growth (S. cerevisiae deletion strains, locus YPR141C, strain kar3, stronger effect = lower value): 0.926 (inactive) | normalized growth (S. cerevisiae deletion strains, locus YPR163C, strain tif3, stronger effect = lower value): 0.979 (inactive) | normalized growth (S. cerevisiae deletion strains, locus YPR167C, strain met16, stronger effect = lower value): 0.981 (inactive) | normalized growth (S. cerevisiae deletion strains, strain wtn01, stronger effect = lower value): 0.981 (inactive) | normalized growth (S. cerevisiae strains, strain wild type, stronger effect = lower value): 0.979 (inactive)
